Laboratory results taken from publication PMC5700166.

Molecular target: GST-Hu-p50 (Homo sapiens, UniProt P19838 7-356)
Experiment: protein-binding microarray (PBM); PBM: ~300 nM protein, 6 mM HEPES pH 7.8, 80 mM KCl, 0.5 mM EDTA, 0.5 mM EGTA, 6% glycerol, 35 ng/ul poly-dIdC, 1% milk, 1 h, room temperature; Ap Aiptasia and Nv Nematostella (sea anemones) / Co Capsaspora / Aq Amphimedon (sponge) / Dm Drosophila / Hu human; RHD is the Rel homology domain; high values mean tight binding
Conditions: dsDNA, one strand shown

Chain of GST-Hu-p50 (P19838 7-356): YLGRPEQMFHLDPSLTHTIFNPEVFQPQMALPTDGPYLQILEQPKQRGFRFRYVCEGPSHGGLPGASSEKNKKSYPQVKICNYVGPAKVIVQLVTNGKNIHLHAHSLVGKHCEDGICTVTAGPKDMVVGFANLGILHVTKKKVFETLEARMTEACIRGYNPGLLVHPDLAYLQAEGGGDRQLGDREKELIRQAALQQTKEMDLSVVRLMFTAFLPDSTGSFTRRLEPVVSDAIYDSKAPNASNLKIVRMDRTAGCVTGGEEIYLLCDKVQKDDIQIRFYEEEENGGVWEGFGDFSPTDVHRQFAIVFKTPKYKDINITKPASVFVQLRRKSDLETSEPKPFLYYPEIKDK

First: CCGATTAACATCAAATTTTTCCCTGATGTTAATCGGGTCTTGATTCGCTTGACGCTGCTG
Second: CCGATTAACATCAAAAATTCCCATGATGTTAATCGGGTCTTGATTCGCTTGACGCTGCTG
The binding signal of the first is lower: 4.48 z-score for the first, 5.24 z-score for the second.

Compared with “CCGATTAACATCAGGGGAACATATGATGTTAATCGGGTCTTGATTCGCTTGACGCTGCTG”, “CCGATTAACATCAGGGATTCCACTGATGTTAATCGGGTCTTGATTCGCTTGACGCTGCTG” is lower in binding signal: 4.06 z-score for the first, 1.75 z-score for the second.

First: CCGATTAACATCAAGGAAAGCCCTGATGTTAATCGGGTCTTGATTCGCTTGACGCTGCTG
Second: CCGATTAACATCACCCAAAGTTTTGATGTTAATCGGGTCTTGATTCGCTTGACGCTGCTG
The binding signal of the first is higher: 1.13 z-score for the first, 1.11 z-score for the second.

Compared with “CCGATTAACATCACGGGATTTTCTGATGTTAATCGGGTCTTGATTCGCTTGACGCTGCTG”, “CCGATTAACATCAGGGGTTACACTGATGTTAATCGGGTCTTGATTCGCTTGACGCTGCTG” is lower in binding signal: 4 z-score for the first, 1.37 z-score for the second.

Compared with “CCGATTAACATCATGTCTATCGGTGATGTTAATCGGGTCTTGATTCGCTTGACGCTGCTG”, “CCGATTAACATCATACAAGGGAGTGATGTTAATCGGGTCTTGATTCGCTTGACGCTGCTG” is lower in binding signal: 1.14 z-score for the first, 1.09 z-score for the second.

Compared with “CCGATTAACATCACCCTTGGGAATGATGTTAATCGGGTCTTGATTCGCTTGACGCTGCTG”, “CCGATTAACATCACGATTTTCCCTGATGTTAATCGGGTCTTGATTCGCTTGACGCTGCTG” is higher in binding signal: 1.55 z-score for the first, 3.78 z-score for the second.

First: CCGATTAACATCAAAAATTCCATTGATGTTAATCGGGTCTTGATTCGCTTGACGCTGCTG
Second: CCGATTAACATCAAGGGAAAATATGATGTTAATCGGGTCTTGATTCGCTTGACGCTGCTG
The binding signal of the first is lower: 1.07 z-score for the first, 4.8 z-score for the second.
